Consider four molecules from the supplement of paper PMC10105736.

Assay in all cases: MAPPIT interaction score (arbitrary units); higher = stronger binary interaction signal, active = hit call of the paper
One test has as its target up. The following applies: MAPPIT configuration: N-N; pair source set: RRS.
In another test the target is tup. The following applies: MAPPIT configuration: N-N; pair source set: Curagen_low_conf.
The target of the next test is yip2. The following applies: MAPPIT configuration: N-N; pair source set: Curagen_high_conf.
The target in another test is sw. The settings on record: pair source set: Lit-BM-16.

A number with no mark means an inactive call.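 Rule for the calls: active = MAPPIT score above the 99th percentile of random reference set scores in the same batch; inactive = at or below it.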
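Note: HEK293T cells with Epo stimulation, STAT-responsive firefly luciferase reporter, fold induction versus unstimulated cells divided by the larger fold induction of two negative controls lacking either bait or prey.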

B1: Pgd (protein)
chain: MSGQADIALIGLAVMGQNLILNMDEKGFVVCAYNRTVAKVKEFLANEAKDTKVIGADSLEDMVSKLKSPRKVMLLVKAGSAVDDFIQQLVPLLSAGDVIIDGGNSEYQDTSRRCDELAKLGLLFVGSGVSGGEEGARHGPSLMPGGHEAAWPLIQPIFQAICAKADGEPCCEWVGDGGAGHFVKMVHNGIEYGDMQLICEAYHIMKSLGLSADQMADEFGKWNSAELDSFLIEITRDILKYKDGKGYLLERIRDTAGQKGTGKWTAIAALQYGVPVTLIGEAVFSRCLSALKDERVQASSVLKGPSTKAQVANLTKFLDDIKHALYCAKIVSYAQGFMLMREAARENKWRLNYGGIALMWRGGCIIRSVFLGNIKDAYTSQPELSNLLLDDFFKKAIERGQDSWREVVANAFRWGIPVPALSTALSFYDGYRTAKLPANLLQAQRDYFGAHTYELLGQEGQFHHTNWTGTGGNVSASTYQA
Regarding B1, in the test with up, the MAPPIT interaction score is 0.146.

B2: Fcp3C (protein)
chain: MDGAKAEVFSVSVDTKMGAFKNSLLLLTLLLAIHLEASKIVYKKPLYGNSNIIKDKRIKTKPVKLETSTMSSTGVASSSTTAEEDWPTAVEFVIMTTPASELEASTETIGNNGTTETTVGEAPIIGSSEGSTRSMEPTTASPLMSTNPSSSSSLVSTIPLPPTAGLPVQDNQPVPCTCGVFLSSQIPNGLPTKPLIHQELDHMFPCNAIGRKQCQTKCLETIVQHLPNSANIVCSALGHDCHKERAYLFIKNCHNQWVNTNLQAGREYCCRSGVPYRCPLMG
With B2, the MAPPIT interaction score with tup was -0.265.

B3: swa (protein)
chain: MSLQDESFPTDELFDQLNNLSSSGARNTWFAEHHKPAVFERDTAPFLEICYADPDFDADGDVANKSAKTCVSDPVGRDQEDEDDYDEDVDGDDHKLGCEKAPLGSGRSSKAVSYQDIHSAYTKRRFQHVTSKVGQYIAEIQAQDQKRRNVKFAGFQRVNSMPESLTPTLQQVYVHDGDFKVDKNCQTHSNSDSNYNSNSNNSSSSFDRLLAENESLQQKINSLRVEAKRLQGFNEYVQERLDRKTDDFVKMKCNFETLRTELSECQQKLRRQQDNSQHHFMYHIRSATSAKATQTDFLVDTIPASGNVLVTPHPLGDLTYNSSKGSIELALLSVAPSARVAQNPVQVQRAIHPQSLDFSSVSTEADGSGSGEHRVETSSRALVRRTPAPNNSETSQPSSNDSAIEVEAHEEERPSSRRQWEQQGELISPRQWGQHEGMYYFDKRNNRVIEVMGFNISQGRNQSHDTIHNQSINDSQTRLLVHSMSMSHLEAHDHFRSKRTTLGSRMLRFLGPCVRCRNGDPLNRSNVTYKDGLPAMPEEEFVDQRNQR
With B3, the MAPPIT interaction score with yip2 was 1.92.

B4: DCTN1-p150 (protein)
chain: MSEKNLKVGARVELTGKDLLGTVAYVGMTSFAVGKWVGVVLDEPKGKNSGSIKGQQYFQCDENCGMFVRPTQLRLLEAAPGSRRSIEDVSGATPTAAQPTKARLSSSRTSLSSSRQSLLGSRTQLTTSLSERTASSSSIGPRKSLAPQNSKDKESPSTSLAEGAPAASGGNGAASHASSKRASFVETGFLEILKPQFTPSQPLRSPSFTMPSNSGAEDKVALLEAQKTSAELQAQLADLTEKLETLKQRRNEDKERLREFDKMKIQFEQLQEFRTKIMGAQASLQKELLRAKQEAKDAIEAKEQHAQEMADLADNVEMITLDKEMAEEKADTLQLELESSKERIEELEVDLELLRSEMQNKAESAIGNISGGGDSPGLSTYEFKQLEQQNIRLKETLVRLRDLSAHDKHDIQKLSKELEMKRSEVTELERTKEKLSAKIDELEAIVADLQEQVDAALGAEEMVEQLAEKKMELEDKVKLLEEEIAQLEALEEVHEQLVESNHELELDLREELDLANGAKKEVLRERDAAIETIYDRDQTIVKFRELVQKLNDQLTELRDRNSSNEKESLQDPSLKMVTETIDYKQMFAESKAYTRAIDVQLRQIELSQANEHVQMLTAFMPESFMSRGGDHDSILVILLISRIVFKCDIVVSQTRERFPPVDAITREAVTQGHAVQQYAFKCRLLHYVHSLQCALHQILYGLNSCQPDTLLRAGSSLPEMVAQEKIVDGIIELLKSNQLDENSTTDNIEKCVAFFNAMNSVLLAGEQLLNEIQMIRDCVASLGAACESILSDTAIAKVIIQEAGATSDSVLLIQFLNENMESVRQQVKLIKRRLPSDQHVIKSGLSQHKVEAMRGLAQNISRIMSAMHQATKQSLAAIVSTIESDNAAEHTLPQEKYWALLTASCERIYEQDDRGPTQNFKTLLAQANSDLQLIAQHLLDKEYDIISAANNASNQQKSGAHSTPITQRAQLIKKQLEQKNVLAATLENREADVKQLKVAAKMKQNELSEMQIRKDLAEKKLSVLQNEYEHAVDKWKQKYEETSLQLQLKEKEFEETMDHLQSDIDALESEKSDLRDKLKLNSTTGKVQPGSESHSPHNISLSGNTSTAPGISNVSYSAPAGTAPVVAEEVELLKNAFNQERNQRLRLQAQDMRAKLSQFEPLHVPQPQDQRITALESELTRMKHAWVLSLLQVRSQDSVNSGTRIDAVALQRRNQPVPLKGEISSKASQLASDILTEYLQRKPHRATHGQFASFPTVDVKRVLQI
Consider B4, for which the values for the MAPPIT interaction score with sw (MAPPIT configuration: N-C) and in the test with sw (MAPPIT configuration: N-N) were 0.412 and -0.153, respectively.
